hiPSC survival – enhancers of human iPSC single-cell survival. survival enhancement, % at 20 µM. AID 602274. 0.044% of 360,000 active. hiPSC single-cell survival, ATPlite luminescence; 100% = ROCK inhibitor wells, 0% = DMSO; in the data active = survival enhancement above about 18%;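 note: cells exposed to compounds for 16 hours before the ATP read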
beta cell repl – induces beta-cell replication in MIN6 cells. proliferation, % at 10 µM. AID 2380. MIN6 cells proliferation, ATPlite luminescence, 48 h; cells starved in 0.2% serum; 100% = growth in 10% serum. 0.29% of 330,000 active;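 active = compounds whose signal lies at least 3.5 SD above the mean of all wells on their plate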;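 note: 0% = DMSO-treated cells in low-serum medium and 100% = 10% serum control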
TAG inh – inhibitors of triacylglycerol accumulation | inhibition, % at 12.5 µM | AID 651582 | 0.66% of 230,000 active | H9c2 cells, Nile Red lipid (TAG) fluorescence; cells loaded with 200 µM oleic acid;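 active = pattern-corrected inhibition of lipid staining of at least 50% with the nuclear-stain viability signal not falling by more than 50%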;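 note: 0% = DMSO wells and 100% = triacsin C control wells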
* hit, by the source's call; ! = a repeat was not active. Most compounds without a hit are left out; they make up all but 0.71% or so of the library.

How did COc1ccc(NC(=O)CN(C)C(=O)c2cc(-c3ccc(Cl)cc3)nc3ccccc23)cc1 do in these assays?
hiPSC survival: -0.3; beta cell repl: -6.2; TAG inh: 2.7

Results for COc1cccc(C(=O)N2CCC[C@@H]2C(=O)N2CCC[C@H]2C(=O)NCc2ccncc2)c1 ?
hiPSC survival: -0.3

Results for Cn1nnnc1Sc1ncnc2scc(-c3ccc(Cl)cc3)c12 ?
hiPSC survival: -2.9; beta cell repl: -6.7; TAG inh: 48.6

Results for COCCn1c(-c2ccsc2)nc2c1c(=O)[nH]c(=O)n2CC(C)C ?
hiPSC survival: 0.6; beta cell repl: 2.5; TAG inh: -4.7

Results for Clc1ccc(Oc2nc(N3CCOCC3)nc(N3CCOCC3)n2)cc1 ?
hiPSC survival: -1.3; beta cell repl: -5.0; TAG inh: 38.0

What do the screens show for `C[C@@]12C(=O)Nc3cc(F)c(F)cc3C(=O)N1[C@H]1c3cc(Cl)ccc3OC[C@@H]1[C@@H]2c1ccccc1`?
hiPSC survival: 5.7; beta cell repl: -6.2; TAG inh: 63.0*

How did Cc1oc2c(c(=O)c1C)C(=O)CC(c1ccccc1)C2 (stereo unspecified) do in these assays?
hiPSC survival: -0.9; beta cell repl: -1.9; TAG inh: 12.9

What do the screens show for `CCOC(=O)c1c(CSC(=N)N)n(-c2ccc(C)cc2)c2cc(Br)c(OC(C)=O)cc12`?
hiPSC survival: 0.3; beta cell repl: -6.0; TAG inh: 74.4*

How did O=C(NCCCN1CCCCCC1)C1CC(=O)N(CCc2ccccc2)C1 (stereo unspecified) do in these assays?
hiPSC survival: 19.2*; beta cell repl: -4.6; TAG inh: -3.6

How did C[C@H]1CN([C@@H](C)CO)C(=O)c2cc(Br)cnc2O[C@H]1CN(C)Cc1ccc(Oc2ccccc2)cc1 do in these assays?
hiPSC survival: 0.6; TAG inh: 2.5

How did CCCCn1c(=N)n(CC(=O)c2ccc(Br)s2)c2ccccc21 do in these assays?
hiPSC survival: -0.2; beta cell repl: -6.2; TAG inh: 70.0*

What do the screens show for `CCCCCCCCCCCCCCC(O)C[N+](C)(CCO)CCO` (stereo unspecified)?
hiPSC survival: -0.4; TAG inh: 35.6

What do the screens show for `COc1ccc(OC)c(-c2nc(CN3CCCCC3c3cccnc3)c(C)o2)c1` (stereo unspecified)?
hiPSC survival: -2.0; beta cell repl: 5.5; TAG inh: -56.2

How did CC(=O)Nc1ccc(NC(=O)C(C)OC(=O)c2cccc(S(=O)(=O)N3CCCCC3)c2)cc1 (stereo unspecified) do in these assays?
hiPSC survival: -0.4; beta cell repl: 4.2; TAG inh: -3.8

What do the screens show for `O=C(Nc1ccc2[nH]c(=O)[nH]c2c1)c1ccc([N+](=O)[O-])o1`?
hiPSC survival: -4.8; beta cell repl: -3.2; TAG inh: 53.1*

What do the screens show for `O=C(Nc1ccc(F)c(Cl)c1)c1cc(C2CCCCN2C(=O)c2ccc3c(c2)CCO3)on1` (stereo unspecified)?
hiPSC survival: -1.6; TAG inh: 0.2

Results for C[C@@H]1CN([C@@H](C)CO)C(=O)c2cc(Br)cnc2O[C@H]1CN(C)C(=O)C1CC1 ?
hiPSC survival: 20.1*; TAG inh: 0.7

What do the screens show for `CCCCCc1c(-c2ccc(F)cc2F)ncn1CCc1ccccc1OC`?
hiPSC survival: 0.5

How did Cn1ccc2c(N3CCCCCCC3)cc3c(c21)C1CCC3O1 (stereo unspecified) do in these assays?
hiPSC survival: 0.6

Results for COc1ccccc1NC(=S)N=Nc1c(O)[nH]c2ccc(Br)cc12 ?
hiPSC survival: -0.3; beta cell repl: -5.9; TAG inh: 50.4*

How did CCC(=NCCc1c(C)[nH]c2ccccc12)C1=C(O)CC(c2ccccc2)CC1=O (stereo unspecified) do in these assays?
hiPSC survival: -2.3; beta cell repl: -5.0

What do the screens show for `CN(C)CCCN1c2ccccc2Sc2ccc(Cl)cc21`?
hiPSC survival: 0.2; beta cell repl: -8.0; TAG inh: 50.3*!

Results for CC(=O)NC(c1cccc(F)c1)c1nc(-c2ccc(N(C)C)cc2)cs1 (stereo unspecified) ?
hiPSC survival: 0.0; TAG inh: 2.0

Results for CCCc1nc(SCC(=O)Nc2nc3c(s2)CCCC3)c2ccccc2n1 ?
hiPSC survival: 21.6*; beta cell repl: -4.5

How did CCC(=O)Nc1ccc(C(=O)Cn2ncc(Cl)c(Cl)c2=O)cc1 do in these assays?
hiPSC survival: -0.8; beta cell repl: -6.3; TAG inh: 61.3*
